Source: PubChem (National Center for Advancing Translational Sciences (NCATS))
Tau fluor counter = Counterscreen qHTS for Inhibitors of Tau Fibril Formation, Fluorescence Polarization; 0.93% of 280,000 active; tau K18 P301L Alexa594 fluorescence, heparin fibrillization; Potency, µM (titrated, usually from 57.7 µM), inactives show at the highest dose activity change, negative = decrease; note: nearly all actives have a fitted effect of over 55% in size
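Human tau K18 P301L (15 uM unlabeled, 0.24 uM Alexa 594-labeled) in 100 mM sodium acetate pH 7 with 20 uM heparin, 6 hr at 37 C. ThT 30 uM added, 1 hr ambient; Alexa 594 FP and total fluorescence read at 555/632 nm.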
TRb SRC2 PPI = qHTS for Inhibitors of the Interaction of Thyroid Hormone Receptor and Steroid Receptor Coregulator 2. Potency, µM (highest dose often 106 µM), inactives show top-dose activity change, negative = inhibition, hits mostly inhibitors. Thyroid hormone receptor beta (Homo sapiens), P10828. 0.065% of 280,000 active. TRbeta-SRC2 peptide binding, fluorescence polarization; receptor liganded with 1 µM T3;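 note: plate controls were bound peptide for no effect and peptide without receptor for full effect; nearly all actives have a fitted effect of over 50% in size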
Target sequence (P10828 whole entry, looked up): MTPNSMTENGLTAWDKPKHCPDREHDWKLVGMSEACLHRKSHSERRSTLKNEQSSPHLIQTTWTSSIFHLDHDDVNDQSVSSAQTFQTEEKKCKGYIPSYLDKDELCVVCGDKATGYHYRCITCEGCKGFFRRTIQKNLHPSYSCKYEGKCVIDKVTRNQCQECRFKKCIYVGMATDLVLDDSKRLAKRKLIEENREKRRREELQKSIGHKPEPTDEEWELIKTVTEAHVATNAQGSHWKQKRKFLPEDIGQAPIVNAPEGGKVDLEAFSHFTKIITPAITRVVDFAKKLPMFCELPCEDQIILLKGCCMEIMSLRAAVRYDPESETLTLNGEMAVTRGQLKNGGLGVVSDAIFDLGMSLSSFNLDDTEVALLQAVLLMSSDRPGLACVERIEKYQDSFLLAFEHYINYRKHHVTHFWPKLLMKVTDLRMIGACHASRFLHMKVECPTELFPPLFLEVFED
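Polarization signal, normalized between peptide-alone and full complex controls, measured compound effects on T3-liganded human TRb LBD (0.6 uM) binding 20 nM Texas Red SRC2 peptide after 5 hr.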
Tau fibril ThT = qHTS for Inhibitors of Tau Fibril Formation, Thioflavin T Binding; Microtubule-associated protein tau (Homo sapiens), P10636; recombinant tau K18 P301L, heparin-induced fibrillization, ThT fluorescence; Potency, µM (doses to about 57.4 µM), inactives show at the highest dose activity, negative = inhibition, hits mostly inhibitors; 2.1% of 270,000 active; AID 1460, 2008; note: nearly all actives have a fitted effect of over 55% in size
Target sequence (P10636 561-689 P618L limits assumed): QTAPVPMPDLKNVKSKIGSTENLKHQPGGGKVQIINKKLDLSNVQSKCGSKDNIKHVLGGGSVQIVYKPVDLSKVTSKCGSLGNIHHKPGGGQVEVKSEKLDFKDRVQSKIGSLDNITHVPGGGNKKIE
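ThT emission at 510 nm, taken 1 hr after adding 30 uM dye, quantifies aggregates formed when 20 uM heparin acts on human tau K18 P301L for 6 hr at 37 C.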
TexasRed fluor = Total Fluorescence Counterscreen for Inhibitors of the Interaction of Thyroid Hormone Receptor and Steroid Receptor Coregulator 2 | Potency, µM (highest dose often 106 µM), for inactives: top-dose fluorescence change, negative = quenching | 0.29% of 280,000 active | AID 1479, 2009 | TRb/SRC2 Texas Red total fluorescence interference; active = well fitted curve in either direction with a large enough effect; inconclusive = small, poorly fitted or top-dose-only effect
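Human TRβ ligand-binding domain (0.6 uM) and Texas Red SRC2 peptide (20 nM) in Tris buffer with 1 uM T3 and 5% DMSO were incubated with pinned compound for 5 hr at ambient temperature. Total fluorescence was computed as S + 2P (555/632 nm).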
Tau fibril FP = qHTS for Inhibitors of Tau Fibril Formation, Fluorescence Polarization | Microtubule-associated protein tau (Homo sapiens), P10636 | K18 P301L tau heparin fibrillization, Alexa594 FP, 6 h | Potency, µM (top dose mostly 57.7 µM), for the others: at the top dose activity, negative = inhibition, hits mostly inhibitors | 0.39% of 280,000 active; note: nearly all actives have a fitted effect of over 55% in size
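Human tau K18 […] P301L fragment, 15 uM unlabeled plus 0.24 uM Alexa 594-labeled tau (final), with compound and 20 uM heparin in 100 mM sodium acetate pH 7; 6 hr at 37 C, then Alexa 594 FP read.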
The depositor's hits bear a star; ? = inconclusive; / = no result given; [ ] = remark or other dose. Sampled rows, rich in hits. Any-hit rate of the full collection: about 3.1%. Unless noted, calls come from the whole dose curve; as a rule, active = well fitted curve in the direction sought with a large enough effect; inconclusive = small, poorly fitted or top-dose-only effect, or another doubt; inactive = no such curve, though single readings can be large; an effect the other way counts as inactive or inconclusive. Unless noted, % is set by controls: 0 for no effect and ±100 for the full control effect; potency is the fitted concentration of half-maximal effect.

SMILES | Tau fluor counter | TRb SRC2 PPI | Tau fibril ThT | TexasRed fluor | Tau fibril FP
CSCC[C@H](N)C(=O)N[C@@H](C)C(=O)NCC(=O)N[C@@H](CCCN=C(N)N)C(=O)N[C@@H](CO)C(=O)NCC(=O)N[C@@H](CC(=O)O)C(=O)N[C@@H](CO)C(=O)N[C@@H](CC(=O)O)C(=O)N[C@@H](CCC(=O)O)C(=O)N[C@@H](CC(=O)O)C(=O)N[C@@H](CC(C)C)C(=O)N[C@@H](CC(C)C)C(=O)N[C@@H](CCCCN)C(=O)N[C@@H](C)C(=O)N[C@H](C(=O)O)C(C)C | / | 0% | / | -5% | /
CC(=O)N(C1=C(Cl)C(=O)c2ccccc2C1=O)C1CCCCC1 | ? | 2% | 4µM* | -3% | -14%
COc1ccccc1Nc1nc(-c2sc(NC(=O)c3ccc([N+](=O)[O-])cc3)nc2C)cs1 | 10µM*[quencher] | -3% | 3.5µM* | -1% | ?
CCOc1ccc(S(=O)(=O)N2CCC(c3ccncc3)CC2)cc1 | -9% | -7% | -9% | 0% | -9%
CC(C)OP(=O)(OC(C)C)/C(C=O)=N\Nc1ccc([N+](=O)[O-])cc1 | -11% | 0% | 16µM* | -6% | 5%
O=c1oc2ccccc2cc1-c1csc(NN=C2CCCCC2)n1 | 25µM*[quencher] | -12% | ? | -10% | -9%
COc1ccc2c(c1)CCc1sc(NC(=O)c3ccco3)nc1-2 | 14µM*[quencher] | 0% | 13µM* | -7% | -6%
CCOc1ccc(NC(=O)CC2C(=O)OCCN2CC)cc1 (stereo unspecified) | -15% | -4% | ? | -3% | -3%
CCOC(=O)C1CCN(c2cc(C)nc3c(-c4ccccc4OC)c(C)nn23)CC1 | -15% | 1% | -13% | 0% | 2%
Cc1cc(C(=O)O)ccc1-n1c(C)cc(C=C2C(=O)c3ccccc3C2=O)c1C | -18% | 8% | 14µM* | -8% | -8%
CCN(CC)c1ccc(/C=N/NC(=O)c2cccc(S(=O)(=O)Nc3ccccc3OC)c2)c(O)c1 | 7.9µM*[quencher] | 7% | -13% | -2% | ?
Cn1cccc1-c1cc2n(n1)CCC(=O)N2CCCC(=O)NCc1ccc(F)cc1 | -10% | -1% | -4% | -2% | -6%
O=C(c1nc(-c2ccc(Cl)cc2)n2c1CCCCC2)N1CCN(c2ccccc2F)CC1 | 2% | 5% | -11% | -7% | 2%
CN1/C(=C/C2CC(=O)N(c3ccc([N+](=O)[O-])cc3)C2=O)C(C)(C)c2ccccc21 (stereo unspecified) | ? | 1% | 14µM* | -2% | -1%
COc1ccc(C(=O)Nc2ccc3c(c2)CCCN3S(=O)(=O)c2ccc(C)cc2)c(OC)c1 | -30% | 3% | 0% | 0% | -8%
Cc1nc2ncccn2c1-c1csc(Nc2ccc(N(C)C)cc2)n1 | ? | -1% | 13µM* | -2% | -2%
COc1ccccc1C(=O)Nc1nc(-c2ccc3c(c2)OCCO3)cs1 | ? | 6% | -18% | -2% | -27%
CCCCCn1c(=O)[nH]c2cc(C(=O)Nc3ccc(OC)c(OC)c3)ccc2c1=O | ? | -4% | ? | -1% | -7%
CCOC(=O)c1ccc(NC(=O)CC2C(=O)N(c3ccc(C)cc3)C(=O)N2C2CCCC2)cc1 (stereo unspecified) | ? | 2% | 6% | 1% | ?
COc1ccc(Cl)cc1NC(=O)c1c(NCc2ccc(C)o2)sc2c1CCC(C)C2 (stereo unspecified) | -9% | 1% | -2% | -1% | 3%
COC1C(OC(=O)/C=C/C=C/C=C/C=C/C(=O)O)CCC2(CO2)C1C1(C)OC1CC=C(C)C (stereo unspecified) | / | 1% | / | -3% | /
C/C(=N\Nc1ccc(S(N)(=O)=O)cc1[N+](=O)[O-])c1ccco1 | ? | -5% | 5µM* | -4% | -4%
CC(=O)c1ccc(NS(=O)(=O)c2ccc3[nH]c4c(c3c2)CCCC4)cc1 | 8.9µM*[quencher] | 4% | 11% | 9% | -7%
Cc1c(N=C2C=C(Br)C(=O)C(Br)=C2)c(=O)n(-c2ccccc2)n1C | 16µM*[quencher] | 1% | 16µM* | 1% | 25µM*
O=[N+]([O-])c1ccc(N/N=C/c2cn(-c3ccccc3)nc2-c2ccccc2)cc1 | 7.9µM*[quencher] | 3% | 7.9µM* | 0% | 7%
SMILES | Tau fluor counter | TRb SRC2 PPI | Tau fibril ThT | TexasRed fluor | Tau fibril FP
On1c2c(c3c4nonc4ccc31)CCCC2 | ? | 2% | 7.9µM* | 4% | ?
Cc1ccc(/C=N/n2c(=O)c(C(C)(C)C)nn3cnnc23)cc1 | -2% | ? | 3% | 0.079µM*[quencher] | ?
c1cnc2c(c1)ccc1cccnc12 | -15% | 3% | 28µM* | -3% | ?
CC/C(=N/Nc1ccccc1C)c1cnnc(SC)n1 | -20% | 4% | 3.5µM* | -1% | ?
CCOc1ccccc1NC(=O)C1CCCN1S(=O)(=O)c1ccc2nc(-c3ccccc3)[nH]c2c1 (stereo unspecified) | 10µM*[quencher] | 5% | 4% | -2% | ?
Cc1cc([N+](=O)[O-])c2c(c1C)C1C=CCC1C(c1ccccn1)N2 (stereo unspecified) | ? | -4% | 16µM* | -5% | ?
Cc1cccc(C(=O)Oc2ccccc2/C=N/Nc2ccc([N+](=O)[O-])cc2)c1 | 4µM*[quencher] | -3% | ? | 6% | 7%
CN(C)c1ccc(N=C/C=C2/N(C)c3ccccc3C2(C)C)cc1 | ? | -9% | 3.2µM* | 10% | ?
COc1ccc2c(c1)c1ncnc(N3CCN(Cc4ccc5c(c4)OCO5)CC3)c1n2C | -1% | -21% | -15% | 0% | 4%
COc1cccc(CNCCCSc2nnnn2C)c1 | 6% | -21% | 0% | 1000µM*[quencher] | 7%
Cc1ccc(Nc2cc(C)nc(-c3ccccc3O)n2)cc1 | 8.9µM*[quencher] | 12% | ? | -1% | ?
C/C(=N/NC(=O)c1cc2ccccc2cc1O)C1C(=O)c2ccccc2C1=O | 14µM*[quencher] | 20% | 2.5µM* | 40µM*[quencher] | -1%
Cc1cc(=O)[nH]c(N=N/C(=N/Nc2ccc(O)cc2)c2ccccc2)n1 | 1% | 6% | -2% | 2% | 10%
O=C(Nc1nccs1)c1cn(-c2ccccc2)nc1-c1ccncc1 | -14% | 10% | -17% | -2% | -16%
CC(=O)N1C(=O)C2(C(C#N)=C(N)Oc3c2c(C)nn3-c2ccccc2)c2ccccc21 (stereo unspecified) | ? | -4% | 28µM* | -1% | ?
Cc1nn(-c2ccccc2)c(N)c1N=O | 0% | 0% | -3% | -5% | 1%
Clc1ccc(-c2nc3cnccn3c2Nc2ccc3c(c2)OCO3)cc1 | 14µM*[quencher] | 3% | ? | -1% | ?
CN(C)c1ccc(-c2cc(NCc3cccnc3)ncn2)cc1 | -21% | 1% | ? | -6% | -1%
CC(=O)c1ccc(NC(=O)c2ccc3c(c2)N(Cc2cccc(Cl)c2)C(=O)c2ccccc2S3(=O)=O)cc1 | ? | 7% | -10% | -1% | 16µM*
CCn1c(C(=O)N2CCC(C(=O)NCCCSC3CCCCC3)CC2)cc2sccc21 | -22% | 12% | ? | -1% | -2%
Cc1ccc(N=Nc2ccc(C)cc2NC(=O)Nc2ccccc2F)cc1 | ? | 11% | 1.3µM* | -1% | -9%
